Hit rate of the full screen: of about 220,000 compounds, about 1,500 (0.68%) were called active.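 How the source made its calls: active means Hck-Nef kinase inhibition above about 50% (limit read from the data); inactive means inhibition below that limit.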 Many of the other results were omitted from the sample, so actives are more common in it than they were.
What follows are compounds tested against Tyrosine-protein kinase HCK (Homo sapiens) (UniProt P08631) (assay: Hck:Nef complex kinase activity blockers – biochemical, Z-Lyte FRET, 384-well, Hck-YEEI, primary screen (AID 463187;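 further: 0% = DMSO with Hck plus Nef and 100% = Hck alone without Nef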)). Settings: Recombinant Hck-YEEI plus Nef, Z-Lyte FRET kinase assay; at 20 µM; active compounds read high.
Chain of Tyrosine-protein kinase HCK (Homo sapiens) (P08631 whole entry, looked up): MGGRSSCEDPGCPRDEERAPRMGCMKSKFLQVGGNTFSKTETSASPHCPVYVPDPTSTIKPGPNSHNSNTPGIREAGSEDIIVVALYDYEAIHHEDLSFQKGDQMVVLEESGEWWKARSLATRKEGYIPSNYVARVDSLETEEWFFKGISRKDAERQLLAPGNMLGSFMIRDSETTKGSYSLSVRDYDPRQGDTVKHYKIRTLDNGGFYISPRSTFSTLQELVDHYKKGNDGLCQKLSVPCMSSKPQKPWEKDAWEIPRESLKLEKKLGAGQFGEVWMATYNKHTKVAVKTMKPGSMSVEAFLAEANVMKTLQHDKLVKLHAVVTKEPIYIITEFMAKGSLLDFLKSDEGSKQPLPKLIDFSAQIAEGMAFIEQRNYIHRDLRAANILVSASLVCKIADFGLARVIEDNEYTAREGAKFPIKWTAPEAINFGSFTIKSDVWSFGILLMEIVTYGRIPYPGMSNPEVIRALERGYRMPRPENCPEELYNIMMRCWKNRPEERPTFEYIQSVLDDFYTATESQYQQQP

| SMILES | inhibition |
| --- | --- |
| Cc1cccc(N2C(=O)NC(=O)/C(=C\c3cnn(-c4ccccc4)c3)C2=O)c1 | 5.24% (inactive) |
| CNC(=O)O/N=C(\N)Cc1csc2ccccc12 | 13.9% (inactive) |
| COc1cc(Cn2c(N)c(C(=O)NCc3ccco3)c3nc4ccccc4nc32)cc(OC)c1OC | 66.7% (active) |
| O=C1NC(=O)N(Cc2ccco2)C(=O)/C1=C\c1cccn1CCOc1ccccc1 | 27.2% (inactive) |
| Cc1cccc(NC(=O)OC2CN3CCC2CC3)c1 (stereo not given) | 13.5% (inactive) |
| O=C1NC(=O)N(c2ccccc2)C(=O)/C1=C/c1ccc([N+](=O)[O-])s1 | 20.3% (inactive) |
| CCOC(=O)c1c(N)n(Cc2ccccc2)c2nc3ccccc3nc12 | 9.2% (inactive) |
| Cc1cc(/C=C2/C(=O)NC(=O)N(Cc3ccco3)C2=O)c(C)n1-c1ccc(C(=O)O)cc1 | 49.2% (inactive) |
| COc1cccc(N2C(=O)NC(=O)/C(=C\c3ccc([N+](=O)[O-])s3)C2=O)c1 | 92.8% (active) |
| CSc1nc2ccc(C)cc2c(=O)n1-c1cccnc1 | 4.59% (inactive) |
| O=C1NC(=O)N(Cc2ccco2)C(=O)/C1=C\c1ccc(-c2ccc(F)cc2)o1 | 59.4% (active) |
| CC1=C(C(=O)Nc2ccccc2)S(=O)(=O)CCO1 | 26.8% (inactive) |
| O=C(Cn1c(=O)n(CC2CS2)c2ccccc21)N1CCCCC1 (stereo not given) | -9.69% (inactive) |
| O=C(N/N=C/c1c(O)n(Cc2ccccc2)c(=O)[nH]c1=O)c1ccccc1 | 1.83% (inactive) |
| CCOC(=O)c1c(N)n(CCN2CCOCC2)c2nc3ccccc3nc12 | -2.81% (inactive) |

— PubChem BioAssay AID463187 (University of Pittsburgh Molecular Library Screening Center, 2010)
